Results as given in PubChem BioAssay AID1159583 (ICCB-Longwood Screening Facility, Harvard Medical School, 2016).
Values joined by “and” are separate entries in the source; they are usually repeats but may differ in a detail not shown here. Equal values may be shown once. Screen size: about 300,000 compounds; about 310 (0.1%) were called active. No stated cut-off is given here; in the data, active means fluorescence inhibition mostly above about 23% (no sharp cut-off); inactive means mostly below about 17%. The full list was thinned out, with actives kept by preference.

assay: hypoxia reporter signal reduction in M. tuberculosis – fluorescence, absorbance growth readout, primary screen (AID 1159583); conditions: M. tuberculosis hypoxia-regulated fluorescent reporter, stronger effect = higher value, concentration not given here; growth inhibition: measured here: M. tuberculosis growth (absorbance)

SMILES | fluorescence inhibition | growth inhibition
CN1C(=O)C(=NOC(=O)c2ccccc2Cl)c2ccccc21 | 12.3% (inactive) | 3.63%
CC(NCCN1CCOCC1)=C(C#N)C(N)=O | 7.39% (inactive) | 4.01%
COc1ccc(C(=O)NN=Cc2ccc(OC(=O)c3cccc4ccccc34)c([N+](=O)[O-])c2)cc1 | 8.45% (inactive) | 6.08%
Cn1cc([N+](=O)[O-])c(C(=O)NN=Cc2ccc([N+](=O)[O-])cc2)n1 | -5.59% (inactive) | 5.33%
[O-]C1=N[N+](=Cc2ccc(Cl)cc2)CC1 | 9.03% (inactive) | 2.77%
COc1cccc(C2Oc3ccc(Br)cc3C(=O)C2OC(=O)NC2CCCC2)c1 (centres undefined) | 2.63% (inactive) | 0.422%
CCOC(=O)C1=C(C)CC(=NNC(=O)c2ccccc2O)CC1 | 19.7% (inactive) | 25.6%
Cc1ccc(S(=O)(=O)N(C)CC(=O)NN=Cc2ccc(C)o2)cc1 | -4.3% (inactive) | 1.08%
CC(=NNC(=O)c1csc(C)c1C)c1ccco1 | 12.3% (inactive) | 18.1%
CC(C)c1ccc(NC(=O)NC2CCCCC2)cc1 | 20.8% (active) | 53%
O=C(CN1CCN(Cc2ccc(Cl)cc2)CC1)NN=Cc1cccs1 | 6.55% (inactive) | -3.12%
CN1CCSC1=CC=C1C(=O)N(C)C(=S)N1C | 41.3% (active) | 10.5%
Cc1ccsc1/C=C1\SC(N2CCOCC2)=NC1=O | 59.8% (active) | 35.7%
CC(CC(O)(C=NO)c1ccccc1)=NO (centres undefined) | 10% (inactive) | 6.39%
C=CCn1c(SCc2ccc(C(=O)NCCO)cc2)nc2ccccc2c1=O | 9.54% (inactive) | 8.96%
CC(=NNC(=O)C(=O)Nc1ccc(C)c(Cl)c1)c1ccncc1 | 9.7% (inactive) | 2.87%
C=CCn1c(SCC(=O)NC(=O)Cc2ccccc2)nc2ccccc2c1=O | 23.4% (active) | 56.9%
CN1CCN(C(=O)C2=CC(c3ccccc3)CC(OCc3ccc(CO)cc3)O2)CC1 (centres undefined) | 10.4% (inactive) and -0.342% (inactive) | 12.8% and -5.24%
O=C(NN=Cc1cccc([N+](=O)[O-])c1)c1ccc(CN2CCOCC2)cc1 | 4.86% (inactive) | 16.6%
O=C(Cc1n[nH]c(=O)[nH]c1=O)NN=CCCc1ccccc1 | 11.1% (inactive) | 4.96%
CC(C)C(NC(=O)c1ccccc1)C(=O)OCC(=O)N1CCCc2ccccc21 (centres undefined) | 6.63% (inactive) | 6.94%

SMILES | fluorescence inhibition | growth inhibition
O=C(CCCCCCCCC(=O)NN=Cc1ccco1)NN=Cc1ccco1 | -1.23% (inactive) | 5.53%
CCOc1ccc(-c2cc(C)[n+](CCN(CC)CC)c(-c3ccc(OCC)cc3)c2)cc1 | 53.9% (active) | 33.9%
Cc1cc(SCC(=O)NN=Cc2ccccc2C(=O)O)c(C)cc1Br | 0.764% (inactive) | -1.84%
COC(=O)[C@]1(Cc2ccccc2)NC(c2ccc(-c3cccc(Cl)c3)c(OC)c2)C2C(=O)N(C)C(=O)C21 (some centres undefined) | 1.8% (inactive) | 8.95%
CCCN(CCC)Cc1c(C(=O)NN=Cc2c[nH]c3ccccc23)nnn1-c1nonc1N | -3.6% (inactive) | 2.65%
C/C(C=NNC(=O)Cc1cccs1)=C\c1ccco1 | 8.51% (inactive) | 5.57%
CC(=NNC(=O)OC(C)(C)C)c1ccc(-n2ccnc2)cc1 | 11.1% (inactive) | 15.9%
C=C1CCN(C(C)C(=O)NCc2ccc(OC)cc2)S(=O)(=O)c2ccccc21 (centres undefined) | 19.8% (inactive) | 12.8%
CC(C)(O)C1C2OC(=O)C1[C@]1(O)CC3O[C@]34C(=O)OC2[C@]14C (some centres undefined) (tested in a mixture with another compound) | -0.0447% (inactive) | 5.86%
COc1ccc(N(CC(=O)NN=C(C)c2cccs2)S(=O)(=O)c2ccccc2)cc1Cl | -6% (inactive) | -2.78%
COC(=O)C1=C(c2ccc(OC(F)(F)F)cc2)CC2CCC1N2C(=O)NCCOc1ccc(OC)cc1 (centres undefined) | 0.962% (inactive) | 6.26%
O=C(NN=Cc1ccc2nccnc2c1)c1ccc(Br)cc1 | -2.27% (inactive) | -1.22%
O=C(NC1CCCCC1)C1CC=CC2CCN(C3CCCCC3)C(=O)C21 (centres undefined) | 8% (inactive) | 14.6%
O=[N+]([O-])c1ccccc1NN=Cc1cccc(O)c1O | 9.33% (inactive) | 0.684%
Cc1ccccc1C1=N/C(=C/c2cccnc2)C(=O)O1 | -4.88% (inactive) | 6.23%
COc1ccc(C2OCC3OC(O)C(NC(C)=O)C(O)C3O2)cc1 (centres undefined) | 4.65% (inactive) | 11.9%
C=CCNC(=S)NN=Cc1ccc(-c2cc(Cl)ccc2Cl)o1 | 6.01% (inactive) | 7.37%
CCc1ccc(C=NNC(=O)c2ccccn2)cc1 | 9.62% (inactive) | 15.4%
C=CCc1cccc(C=Nc2nc3ccccc3n2CC)c1O | 7.78% (inactive) | 3.33%
Cc1ccc(F)c(C2C3C=CCC[C@@]3(C)C(=O)N2Cc2ccccc2)c1 (some centres undefined) | 0.237% (inactive) | 4.91%
C=C1CC(C(=O)NN=Cc2ccc(O)cc2)C1 | 2.24% (inactive) | 7.43%

SMILES | fluorescence inhibition | growth inhibition
Cc1ccc(NCC(=O)NN=Cc2ccc([N+](=O)[O-])o2)cc1 | -3.3% (inactive) | 3.65%
COC(=O)CSc1nc2ccccc2c(=O)n1Cc1ccccc1 | 5.85% (inactive) | 20.4%
Cc1ccc(C(=O)ON=Cc2ccc3c(c2)OCO3)cc1 | 2.14% (inactive) | 12.4%
O=C(CCCC(=O)NN=Cc1ccccc1C(=O)O)NN=Cc1ccccc1C(=O)O | 3.15% (inactive) | 3.53%
Cc1cccc(C=NNC(=O)CN2CCCCCCC2)c1 | 2.65% (inactive) | 8.69%
CCOC(=O)C1C2COc3ccc(OC)cc3C2N2C(=O)c3cc(OC)ccc3NC(=O)[C@@]12C (some centres undefined) | -0.571% (inactive) | -0.925%
CCOC(=O)C1=C(N)n2c(sc(=Cc3ccncc3)c2=O)=C(C(=O)OCC)C1c1ccncc1 (centres undefined) | -2.3% (inactive) | -3.45%
COCc1c(Br)c(C)nc(OCC(=O)NN=Cc2ccc(C)o2)c1C#N | 18.1% (inactive) | 8.53%
CCCCNC(=O)CN1C(=O)NC(Cc2ccccc2)(Cc2ccccc2)C1=O | 3.73% (inactive) | 16.6%
CC(C)C(=NNC(=O)Nc1ccccc1)c1ccccc1 | 3.82% (inactive) | 6.86%
COc1ccc(Cl)cc1NC(=O)CC(C)=NNC(=O)COc1ccc(C)cc1 | 13.3% (inactive) | 3.14%
O=[N+]([O-])c1ccc(Cl)cc1NN=Cc1ccncc1 | 6.88% (inactive) | -1.48%
O=C(NN=Cc1ccccc1)C(O)c1ccccc1 (centres undefined) | -2.65% (inactive) | -6.95%
CC(=NNC(=O)c1cc2ccccc2cc1O)c1ccc2c(c1)OCO2 | -11.6% (inactive) | 0.0347%
COc1ccc(-c2nn(-c3ccccc3)cc2C=NNC(=O)c2cccc(S(=O)(=O)Nc3ccccc3OC)c2)cc1 | 12.6% (inactive) | 0.139%
CC(C)CCn1c(=O)c(C(=O)NN=Cc2cccc(F)c2)c(O)c2ccccc21 | 5.09% (inactive) | 2.73%
CCN1CC2C3C(=O)N(Cc4ccccc4)C(=O)C3[C@](CC)(C1=O)N2C(=O)c1ccc(Br)cc1 (some centres undefined) | 6.17% (inactive) | 7.16%
Cc1cc(C(=O)NN=Cc2ccc(-c3ccc([N+](=O)[O-])cc3C)o2)n[nH]1 | 5.18% (inactive) | 1.96%
CN(C)c1ccc(C=NNC(=O)c2nonc2N)cc1[N+](=O)[O-] | 2.61% (inactive) | -5.42%
CCCCCC=CC1=CC(=O)CC(c2ccc(Cl)cc2)C1 (centres undefined) | -0.281% (inactive) | 11.6%
C#CCOCCOCCOCCNc1nc(N2CCN(C(=O)C(CCC(=O)O)n3cc(C(N)Cc4ccc(O)cc4)nn3)CC2)nc(N2CCN(C(=O)C(C(C)CC)n3cc(C(N)CO)nn3)CC2)n1 (centres undefined) | 8.78% (inactive) | 6.78%

SMILES | fluorescence inhibition | growth inhibition
C[C@@]12CCC=CC1C(c1ccc(C(F)(F)F)cc1)N(Cc1ccccc1)C2=O (some centres undefined) | 11.1% (inactive) | 10.9%
Oc1ccc(C=NNC(=S)Nc2cccnc2)c(O)c1O | 19% (inactive) | 3.53%
COc1ccc(C=NNc2nc(=O)[nH]nc2C)cc1[N+](=O)[O-] | 5.04% (inactive) | 5.94%
CCOC(=O)C1C2COc3cc(OC)ccc3C2N2C(=O)N(c3ccc(Cl)cc3)C(=O)[C@]12C (some centres undefined) | -4.96% (inactive) and 1.79% (inactive) | 2.67% and 0.308%
CCOC(=O)C(=Cc1ccc(C)cc1)NC(=O)c1ccccc1 | 1.97% (inactive) | 2.94%
O=C(NN=Cc1ccncc1)c1cc2c(ccc3ccccc32)o1 | -1.63% (inactive) | 10.4%
CCOC(=O)C1=C(N)n2c(sc(=Cc3ccco3)c2=O)=C(C(=O)OC)C1c1ccco1 (centres undefined) | -1.95% (inactive) | -7.35%
O=C(O)c1cccc2c1-c1ccccc1C2=NNc1ccccc1 | 1.02% (inactive) | -10.1%
Cc1ccc(C2C3C(=O)N(C)C(=O)C3[C@]3(C)C(=O)N(CC4CC4)CC(=O)N23)o1 (some centres undefined) | 3.26% (inactive) | -2.47%
Cc1cc(C(=O)NN=Cc2cn[nH]c2-c2ccccc2)cs1 | -3.45% (inactive) | -1.59%
Cc1ccc(C=NNC(=O)Nc2ccccc2)o1 | 14.8% (inactive) | 5.33%
CSc1ccc(C=NNC(=O)CNc2ccc3ccccc3c2)cc1 | 3.37% (inactive) | -2.84%
C[C@@]12C(=O)N(Cc3ccco3)CC(=O)N1C1c3cc(Cl)ccc3OCC1C2c1ccccc1 (some centres undefined) | -6.06% (inactive) | 1.32%
Cc1cc(C=NO)c(C)n1-c1ccccc1 | 10.5% (inactive) | 1.78%
O=C1N=C(N2CCOCC2)S/C1=C\C=C/c1ccccc1 | 16.7% (inactive) | 6.03%
COc1ccc(CNC(=O)C2CC=CC3CCN(C4CC4)C(=O)C32)cc1 (centres undefined) | 19.3% (inactive) | 20.6%
O=C(NN=CC1CC2CCC1C2)C1CC1 (centres undefined) | -1.06% (inactive) | -3.88%
O=C1CSC(=S)N1N=Cc1ccc(C(F)(F)F)cc1 | 17.6% (inactive) | 14.7%
O=C1C2CC3C=CC2(O3)C2OCCCN12 (centres undefined) | 8.99% (inactive) | 11.9%
